The values that follow come from PubChem BioAssay AID2653 (National Center for Advancing Translational Sciences (NCATS), 2010).

Results filed as inconclusive are left out. Active and inactive are the calls of the source. Calls follow the shape of the dose curve; as a rule, active = well fitted curve in the direction sought with a large enough effect; inconclusive = small, poorly fitted or top-dose-only effect, or another doubt; inactive = no such curve, though single readings can be large or run the other way.

A short description of this assay: Secondary Assay for Activators of Human Pyruvate Kinase M2 isoform - Cell Titer Glo Cytotoxicity for Probe SAR. The note with it: HeLa viability, CellTiter-Glo ATP luminescence, 24 h; series mostly up to 58.2 µM. The procedure, abridged: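 HeLa cells, 500 per well, plated 24 h then exposed to compound 24 h at 37 C. Total ATP by CellTiter-Glo luminescence after 10 min at room temperature; doxorubicin control.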
As to `Cc1ccccc1Nc1c(-c2ccccc2)nc2cccc(C)n12`, the call was inactive. Under `COc1cccc(N2C(=O)c3ccccc3C2=O)n1` stands “inactive”.

`Cc1nc(-c2ccc(S(=O)(=O)Nc3ccc(C)c(C)c3)s2)cs1`: the molecule was called inactive. Under `O=C1CCc2cc(S(=O)(=O)Nc3ccc(-c4ccccc4)cc3)ccc2N1` stands “inactive”. In the case of `O=C1c2ccccc2C(=O)N1c1cnc2ccccc2c1`, the call was inactive. `O=C1c2ccccc2C(=O)N1c1ccc2ccccc2n1`: the molecule was classed as inactive. Under `Cc1cc(NS(=O)(=O)c2ccc3c(c2)CCC(=O)N3)ccc1Cl` stands “inactive”. Turning to `Cc1ccccc1Nc1c(-c2ccc(Cl)s2)nc2ccccn12`, the outcome was inactive. As for `O=C1CCc2cc(S(=O)(=O)Nc3cccc(-c4ccccc4)c3)ccc2N1`, the result was inactive.

For the molecule `Cc1ccc(NS(=O)(=O)c2ccc3c(c2)CC(=O)N3)cc1C`, the molecule was called inactive. Regarding `CC(=O)N1CCCc2cc(S(=O)(=O)Nc3ccc(C)c(C)c3)ccc21`, the call was inactive. For `COc1cccc(N2C(=O)c3ccccc3C2=O)c1`, the molecule was classed as inactive. Regarding `O=C1CCc2cc(S(=O)(=O)Nc3ccc4c(c3)CCC4)ccc2N1`, the molecule was called inactive. Take `O=C1CCc2cc(S(=O)(=O)Nc3ccc4ncccc4c3)ccc2N1`: the result was inactive.

As to `Nc1cccc(S(=O)(=O)N2CCCN(S(=O)(=O)c3ccc4c(c3)OCCO4)CC2)c1`, the molecule was classed as inactive. As to `Cc1ccc(NS(=O)(=O)c2ccc3c(c2)N(C)C(=O)CO3)cc1C`, the outcome was inactive. Take `O=C1c2ccccc2C(=O)N1c1cccnc1`: the outcome was inactive. Take `Cn1c2cc(S(C)=O)sc2c2cnn(Cc3cccc(O)c3)c(=O)c21` (configuration not stated): the outcome was inactive. For `Cc1ccc(NS(=O)(=O)c2cc3c(cc2Cl)CCC(=O)N3)cc1C` the value was “inactive”.

`Cc1ccc(NS(=O)(=O)c2ccc3c(c2)CCN(C(=O)C(F)(F)F)C3)cc1C`: the molecule was classed as inactive.

With `Cc1ccc(OC2=NS(=O)(=O)c3ccccc32)cc1`, the outcome was inactive. With `COc1cccc(OC2=NS(=O)(=O)c3ccccc32)c1`, the molecule was called inactive.

For the molecule `O=C1c2ccccc2C(=O)N1Cc1ccccn1`, the molecule was called inactive.

As to `Cc1ccc(-c2nc3ccc(Cl)cn3c2Nc2ccccc2)o1`, the result was inactive. Under `O=C1CCc2cc(S(=O)(=O)Nc3cccc(Br)c3)ccc2N1` stands “inactive”.

Consider `Cc1ccc(NS(=O)(=O)c2cc3c(cc2N2CCC2)NC(=O)CC3)cc1C`, for which the molecule was called inactive. For `Cc1ccc(Nc2c(-c3ccsc3)nc3c(C)cccn23)cc1` the value was “inactive”; for `Cc1ccc2nc(-c3ccc(C)o3)c(NC3CCCC3)n2c1`, “inactive”; for `Cc1ccc(NS(=O)(=O)c2cc3c(cc2Cl)NC(=O)CO3)cc1C`, “inactive”. Regarding `Cc1ccc(Nc2c(-c3ccsc3)nc3cccc(C)n23)cc1`, the call was inactive. With `Cc1ccc(NS(=O)(=O)c2cc3c(cc2-c2ccccc2)NC(=O)CO3)cc1C`, the result was inactive. Regarding `COc1cccc(NS(=O)(=O)c2ccc3c(c2)CCC(=O)N3)c1`, the result was inactive.
